Assay [1] deals with Lysosomal acid glucosylceramidase (Homo sapiens) (UniProt P04062). As to the kind of experiment: Glucocerebrosidase-p2 (AID 348; in the data active means potency below about 10 µM; further: potency means the concentration at half of the fitted maximal effect). Particulars: purified GBA, blue fluorogenic substrate, 40 min. The procedure, abridged:
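Compounds titrated from 0.6 nM upwards against 0.2 nM enzyme in pH 5.9 citric acid/KH2PO4, taurocholate, tween-20; blue fluorogenic substrate 80 uM, 40 min room temperature, stopped and read Ex 365/Em 440 for AC50.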

Assay [2] can be described thus: AP1 Signaling Pathway (AID 357). Further: on the % scale 0 is the no-effect control and ±100 the full control effect. Particulars: ME-180 AP-1-bla reporter, EGF-induced, beta-lactamase ratio, 5 h; at 7.69 µM (top of the series) unless noted. The method in brief: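 ME-180 cells with beta-lactamase reporter under AP-1 response element, stimulated with EC50 EGF; compounds tested in titration series, 5 h at 37 °C. CCF4 substrate added 2.5 h at room temperature; 460/530 nm emission ratio gave %activity and AC50.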

The target of assay [3] is Cytochrome P450 1A2 (Homo sapiens) (UniProt P05177). As to the kind of experiment: p450-cyp1a2 (AID 410; calls by dose curve; further: potency means the concentration at half of the fitted maximal effect). Particulars: recombinant CYP1A2, luciferin-ME demethylation, luminescence; series mostly up to 57 µM. The procedure, abridged:
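20nM CYP1A2 with 100uM Luciferin-ME (at Km) in 100mM KPO4; compound preincubated 10 min, NADPH regeneration added, 60 min at room temperature. Luciferin quantified by luminescence after detection reagent; normalized to 57 uM furafylline.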

Assay [4] is described as follows: NFAT Signaling Pathway (AID 444).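 Further: carbachol stimulus at about its EC50 of 1 µM final; on the % scale 0 is the no-effect control and ±100 the full control effect.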 Particulars: Jurkat NFAT-bla M1, carbachol, beta-lactamase ratio, 5 h; at 7.69 µM (top of the series) unless noted. The procedure, abridged: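 Jurkat cells carrying an NFAT-driven β-lactamase reporter and co-transfected muscarinic M1 receptor were treated with compound plus carbachol (1 uM final, an EC50 level) for 5 h at 37 °C. CCF4 loading followed for 1 h at RT; 460/530 nm ratio gave %activity.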

The nature of assay [5]: Stat Signaling Pathway (AID 446).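 Further: ME-180 cervical cancer cells given 40 pM IL-6 alongside compound; SIE-controlled beta-lactamase reporter measured as 460/530 nm FRET emission ratio; on the % scale 0 is the no-effect control and ±100 the full control effect.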 Particulars: ME-180 (cervical carcinoma) SIE beta-lactamase reporter, IL-6 stimulated, 5 h; at 7.69 µM (top of the series) unless noted. The procedure, abridged:
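ME-180 cells carrying a SIE-driven beta-lactamase reporter are stimulated with 40 pM IL-6 for 5 h at 37C in the presence of compound. The 460/530 nm FRET substrate ratio is read after 2.5 h at RT. Data are normalised to 300 pM IL-6 and to 125 nM JAK inhibitor controls.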

In assay [6] the target is Glucocorticoid receptor (Homo sapiens) (UniProt P04150). As to the kind of experiment: GR-EFC Redistribution (AID 451; calls by dose curve; further: potency means the concentration at half of the fitted maximal effect). Particulars: CHO-K1 GR-EFC translocation, beta-gal luminescence, 2 h. The method in brief: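 CHO-K1 cells stably expressing nuclear-localized β-gal enzyme acceptor and GR fused C-terminally to the enzyme donor fragment; ligand-driven nuclear translocation restores β-gal by complementation. Compounds titrated up to 46 uM final, 2 h at 37 °C; luminescence read.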
Chain of Glucocorticoid receptor (Homo sapiens) (P04150 whole entry, looked up, the tested form may be a part): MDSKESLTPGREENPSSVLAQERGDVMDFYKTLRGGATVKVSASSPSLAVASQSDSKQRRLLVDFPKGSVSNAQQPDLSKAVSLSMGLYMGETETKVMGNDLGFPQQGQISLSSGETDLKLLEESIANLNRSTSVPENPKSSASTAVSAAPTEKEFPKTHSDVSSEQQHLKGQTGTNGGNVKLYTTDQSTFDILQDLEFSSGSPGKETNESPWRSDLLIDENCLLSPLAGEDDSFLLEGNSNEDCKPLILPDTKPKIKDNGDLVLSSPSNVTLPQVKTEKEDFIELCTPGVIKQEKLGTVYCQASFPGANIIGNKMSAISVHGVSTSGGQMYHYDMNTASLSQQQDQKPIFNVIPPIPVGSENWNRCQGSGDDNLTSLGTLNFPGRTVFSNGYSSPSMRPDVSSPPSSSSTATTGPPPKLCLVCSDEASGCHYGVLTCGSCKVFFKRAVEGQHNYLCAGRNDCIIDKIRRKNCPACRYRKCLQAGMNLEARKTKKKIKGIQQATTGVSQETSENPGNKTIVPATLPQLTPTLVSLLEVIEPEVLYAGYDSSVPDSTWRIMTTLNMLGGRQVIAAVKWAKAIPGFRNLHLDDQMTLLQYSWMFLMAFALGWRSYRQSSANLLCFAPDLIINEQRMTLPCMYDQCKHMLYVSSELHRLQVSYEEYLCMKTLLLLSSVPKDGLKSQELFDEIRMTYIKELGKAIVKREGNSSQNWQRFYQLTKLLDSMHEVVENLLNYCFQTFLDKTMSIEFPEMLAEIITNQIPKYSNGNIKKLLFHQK

Assay [7] deals with Mitogen-activated protein kinase 10 (Mus musculus) (UniProt Q61831). As to the kind of experiment: JNK3 AlphaScreen Assay (AID 530).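 Further: kinase came from lysate of stimulated human HepG2 cells; signal reports phosphorylation of biotinylated GST-cJun 1-79 at Ser73 with 10 µM ATP; on the % scale 0 is the no-effect control and ±100 the full control effect.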 Particulars: JNK3 lysate, c-Jun phosphorylation; series mostly up to 57.1 µM. The method in brief: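 Inhibitors reduce antibody binding to phosphorylated biotin-cJun, lowering AlphaScreen luminescence. Lysates from HepG2 cells pre-activated by IL-1beta plus TNF-alpha supplied JNK3; compounds were titrated.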

Assay [8] addresses 3',5'-cyclic-AMP phosphodiesterase 4B (Homo sapiens) (UniProt Q07343). As to the kind of experiment: qHTS Assay for Inhibitors of PDE-IV (AID 607; active means well fitted activation curve with a large enough effect in the main read-out, with a control signal flat, not every such curve was filed as active; further: % of control where 0% means no effect). Particulars: HEK293 ACTOne CNG channel cells, membrane potential fluorescence; series mostly up to 22.9 µM. The procedure, abridged: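 HEK293 ACTOne cells with CNG channel (1000/well), endogenous PDE4; membrane potential dye, compounds up to 22.9 uM final. Fluorescence Ex 535/Em 590; RO 20-1724 (100 uM final) as reference.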

Assay [9] has as its target Cytochrome P450 3A4 (Homo sapiens) (UniProt P08684). As to the kind of experiment: qHTS Assay for Activators of Cytochrome P450 3A4 (AID 885; active means well fitted curve in the direction sought with a large enough effect; an effect the other way counts as inactive or inconclusive; further: nearly all actives have a fitted effect of over 65% in size; further: potency means the concentration at half of the fitted maximal effect). Particulars: recombinant CYP3A4, Luciferin-PPXE luminescence, 60 min; series mostly up to 57.1 µM. The procedure, abridged: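 Human CYP3A4 (20 nM) with Luciferin-PPXE at 25 uM (its KM) in 200 mM KPO4; 10 min compound preincubation, then NADPH regeneration and 60 min reaction at RT. Luciferin read by luminescence; normalized to 57 uM ketoconazole full inhibition.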

Assay [10] can be described thus: qHTS Assay for Lipid Storage Modulators (AID 1519; calls by dose curve). Particulars: Drosophila S3 cells, BODIPY lipid droplet/cell ratio, laser cytometry, cells loaded with oleic acid; for activity change, negative = inhibition: at 57.5 µM (top of the series). The procedure, abridged:
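Cells seeded at 5,000 per well were treated with compounds over a concentration series and loaded with oleic acid (400 uM, as added). Lipid droplet fluorescence (488 nm excitation, 500-530 nm channel) was read by laser-scanning cytometry and normalized to 20 uM Triacsin C.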

A short description of assay [11]: Primary qHTS for small molecule stabilizers of the endoplasmic reticulum resident proteome: Secreted ER Calcium Modulated Protein (SERCaMP) assay (AID 1508630; active means well fitted curve in the direction sought with a large enough effect; an effect the other way counts as inactive or inconclusive; further: on the % scale 0 is the no-effect control and ±100 the full control effect). Particulars: SH-SY5Y GLuc-SERCaMP (Gaussia luciferase released on ER calcium loss) secretion, thapsigargin, luminescence; series mostly up to 38.4 µM. The procedure, abridged:
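GLuc-SERCaMP-expressing SH-SY5Y cells, pretreated 16 h with compound, are challenged with thapsigargin to empty ER calcium stores; after 4 h, coelenterazine is added directly to the medium and luminescence is imaged.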

Assay [12] addresses Cytochrome P450 2D6 (Homo sapiens) (UniProt P10635). As to the kind of experiment: qHTS Assay for Inhibitors and Substrates of Cytochrome P450 2D6 (AID 891; active means well fitted curve in the direction sought with a large enough effect; an effect the other way counts as inactive or inconclusive; further: potency means the concentration at half of the fitted maximal effect; nearly all actives have a fitted effect of over 60% in size). Particulars: recombinant CYP2D6, luciferin-ME EGE luminescence; series mostly up to 57.1 µM. The method in brief:
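Human CYP2D6 (5 nM) with 30 uM Luciferin-ME EGE (at Km) in 100 mM KPO4, compound preincubated 10 min, then NADPH regeneration system for 60 min at room temperature. Luciferin read by luminescence; normalized to 1.43 uM quinidine.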

The target in assay [13] is Cytochrome P450 2C19 (Homo sapiens) (UniProt P33261). As to the kind of experiment: qHTS Assay for Inhibitors and Substrates of Cytochrome P450 2C19 (AID 899; active means well fitted curve in the direction sought with a large enough effect; an effect the other way counts as inactive or inconclusive; further: potency means the concentration at half of the fitted maximal effect; nearly all actives have a fitted effect of over 60% in size). Particulars: recombinant CYP2C19, luciferin-H EGE luminescence; series mostly up to 57.1 µM. The procedure, abridged: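 NADPH-dependent conversion of Luciferin-H EGE (10uM, at KM) by 5nM enzyme in 50mM KPO4, 60 min at 37C following 10 min compound preincubation. Stopped with luciferin detection buffer; luminescence read after 20 min.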
Chain of Cytochrome P450 2C19 (Homo sapiens) (P33261 whole entry, looked up): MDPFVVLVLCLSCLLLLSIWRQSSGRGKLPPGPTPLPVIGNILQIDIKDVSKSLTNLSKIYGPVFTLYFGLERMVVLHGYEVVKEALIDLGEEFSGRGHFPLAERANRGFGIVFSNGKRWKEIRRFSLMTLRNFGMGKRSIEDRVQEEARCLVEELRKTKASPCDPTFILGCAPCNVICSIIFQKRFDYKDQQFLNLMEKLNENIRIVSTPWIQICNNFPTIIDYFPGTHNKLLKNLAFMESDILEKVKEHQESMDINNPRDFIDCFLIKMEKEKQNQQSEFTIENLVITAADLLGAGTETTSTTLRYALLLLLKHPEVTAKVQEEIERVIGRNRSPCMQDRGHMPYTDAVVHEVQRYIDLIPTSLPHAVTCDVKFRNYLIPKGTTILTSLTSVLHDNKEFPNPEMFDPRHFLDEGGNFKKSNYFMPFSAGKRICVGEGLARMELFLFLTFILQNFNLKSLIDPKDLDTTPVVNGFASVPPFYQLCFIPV

[14] abbreviates: measured here: cell count channel max response.
Setting [15] is: measured here: lipid channel max response.

Structures are written as SMILES. Records with an inconclusive call do not appear. The source made the active and inactive calls. Unless noted, the call rests on the fitted dose curve; in most records, active means well fitted curve in either direction with a large enough effect (not every such curve was filed as active); inconclusive means small, poorly fitted or top-dose-only effect, or another doubt; inactive means flat fitted curve, though single readings scatter.

Chain of Cytochrome P450 3A4 (Homo sapiens) (P08684 whole entry, looked up): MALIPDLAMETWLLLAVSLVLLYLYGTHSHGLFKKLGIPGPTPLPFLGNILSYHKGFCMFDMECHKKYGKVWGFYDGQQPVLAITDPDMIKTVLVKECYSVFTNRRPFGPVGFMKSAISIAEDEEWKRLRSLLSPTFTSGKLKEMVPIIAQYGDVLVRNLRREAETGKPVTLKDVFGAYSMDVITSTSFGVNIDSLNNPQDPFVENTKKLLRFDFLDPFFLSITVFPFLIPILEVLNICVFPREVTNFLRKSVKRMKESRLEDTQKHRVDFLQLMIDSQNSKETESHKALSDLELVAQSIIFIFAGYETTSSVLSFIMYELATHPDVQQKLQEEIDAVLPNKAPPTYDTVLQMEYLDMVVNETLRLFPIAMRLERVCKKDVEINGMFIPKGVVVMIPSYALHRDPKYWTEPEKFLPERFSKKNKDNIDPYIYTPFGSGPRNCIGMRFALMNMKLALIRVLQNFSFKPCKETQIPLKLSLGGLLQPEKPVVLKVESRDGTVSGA
Chain of 3',5'-cyclic-AMP phosphodiesterase 4B (Homo sapiens) (Q07343 whole entry, looked up): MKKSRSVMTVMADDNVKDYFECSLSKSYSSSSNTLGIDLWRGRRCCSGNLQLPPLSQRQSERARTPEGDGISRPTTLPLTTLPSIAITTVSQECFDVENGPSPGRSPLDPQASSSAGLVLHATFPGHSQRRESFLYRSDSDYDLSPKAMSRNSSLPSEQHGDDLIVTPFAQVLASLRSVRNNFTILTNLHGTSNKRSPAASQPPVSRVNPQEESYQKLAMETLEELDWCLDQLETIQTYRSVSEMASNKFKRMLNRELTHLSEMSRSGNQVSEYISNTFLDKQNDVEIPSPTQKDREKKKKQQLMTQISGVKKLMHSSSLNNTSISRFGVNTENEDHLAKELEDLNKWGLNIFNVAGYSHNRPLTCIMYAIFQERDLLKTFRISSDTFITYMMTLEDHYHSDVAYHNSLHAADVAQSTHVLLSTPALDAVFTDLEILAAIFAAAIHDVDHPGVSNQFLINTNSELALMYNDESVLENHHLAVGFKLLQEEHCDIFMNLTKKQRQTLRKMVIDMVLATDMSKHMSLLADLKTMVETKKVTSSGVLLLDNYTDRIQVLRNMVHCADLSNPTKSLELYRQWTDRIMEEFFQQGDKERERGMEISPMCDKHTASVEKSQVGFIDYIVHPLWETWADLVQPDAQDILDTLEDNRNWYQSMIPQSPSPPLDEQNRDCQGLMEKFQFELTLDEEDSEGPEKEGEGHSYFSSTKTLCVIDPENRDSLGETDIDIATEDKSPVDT
Chain of Lysosomal acid glucosylceramidase (Homo sapiens) (P04062 whole entry, looked up): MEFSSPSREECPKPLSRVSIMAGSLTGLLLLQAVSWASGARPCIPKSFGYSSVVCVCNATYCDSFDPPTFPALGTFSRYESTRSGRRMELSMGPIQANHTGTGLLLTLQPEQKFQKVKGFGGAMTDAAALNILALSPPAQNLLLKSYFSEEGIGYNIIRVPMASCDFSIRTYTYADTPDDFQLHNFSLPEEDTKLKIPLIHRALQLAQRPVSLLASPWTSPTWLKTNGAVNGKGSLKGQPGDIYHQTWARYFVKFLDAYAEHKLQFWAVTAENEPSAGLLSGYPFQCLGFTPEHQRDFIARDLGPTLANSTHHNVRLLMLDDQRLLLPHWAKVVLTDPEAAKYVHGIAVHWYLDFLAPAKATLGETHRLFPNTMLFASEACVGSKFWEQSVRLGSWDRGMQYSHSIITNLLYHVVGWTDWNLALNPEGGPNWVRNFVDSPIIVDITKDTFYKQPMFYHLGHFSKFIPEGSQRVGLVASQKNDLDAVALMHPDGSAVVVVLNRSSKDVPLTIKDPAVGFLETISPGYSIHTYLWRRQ
Chain of Cytochrome P450 1A2 (Homo sapiens) (P05177 whole entry, looked up): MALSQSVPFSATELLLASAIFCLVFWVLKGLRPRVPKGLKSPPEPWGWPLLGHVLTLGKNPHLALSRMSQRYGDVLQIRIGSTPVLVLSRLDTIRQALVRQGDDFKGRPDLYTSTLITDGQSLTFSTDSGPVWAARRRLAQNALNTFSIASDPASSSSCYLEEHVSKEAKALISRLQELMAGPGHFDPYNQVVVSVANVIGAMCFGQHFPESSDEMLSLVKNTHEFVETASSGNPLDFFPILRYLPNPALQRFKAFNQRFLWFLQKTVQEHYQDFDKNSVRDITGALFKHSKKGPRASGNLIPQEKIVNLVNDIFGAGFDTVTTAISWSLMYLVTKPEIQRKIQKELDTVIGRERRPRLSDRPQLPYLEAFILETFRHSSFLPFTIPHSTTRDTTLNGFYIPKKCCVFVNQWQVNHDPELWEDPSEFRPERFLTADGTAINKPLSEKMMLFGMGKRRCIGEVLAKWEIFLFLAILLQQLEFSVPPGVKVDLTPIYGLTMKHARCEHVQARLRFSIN
Chain of Cytochrome P450 2D6 (Homo sapiens) (P10635 whole entry, looked up): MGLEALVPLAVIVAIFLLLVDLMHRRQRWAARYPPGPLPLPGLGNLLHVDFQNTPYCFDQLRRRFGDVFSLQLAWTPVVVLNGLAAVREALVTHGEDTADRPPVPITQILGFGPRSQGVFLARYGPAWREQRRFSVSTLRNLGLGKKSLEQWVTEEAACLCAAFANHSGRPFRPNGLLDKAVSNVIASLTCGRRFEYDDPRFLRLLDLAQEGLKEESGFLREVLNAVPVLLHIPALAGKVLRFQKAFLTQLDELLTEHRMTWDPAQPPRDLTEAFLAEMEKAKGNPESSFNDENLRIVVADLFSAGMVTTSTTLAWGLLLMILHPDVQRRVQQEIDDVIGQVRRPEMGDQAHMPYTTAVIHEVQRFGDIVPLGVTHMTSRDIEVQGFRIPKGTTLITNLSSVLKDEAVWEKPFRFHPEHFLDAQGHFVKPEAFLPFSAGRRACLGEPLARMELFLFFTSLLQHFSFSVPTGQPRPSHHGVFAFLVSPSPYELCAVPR

`O=C(c1csnn1)N1CCC[C@@]2(CCN(c3ccccn3)C2)C1`: the Potency in assay [1] is > 11.4 µM (inactive); in [6], > 46 µM (inactive). The activity change, negative = inhibition was -10.6% (inactive) in assay [2], -7.38% (inactive) in [4] and 3.43% (inactive) in assay [10]. In addition, the Potency result in assay [3], in [8], in [9] and in [11] was “inactive” throughout. In addition, the activity, negative = inhibition in assay [5] was 8.47% (inactive). The compound was classed as inactive in assay [7]. Moreover, the max response was 4.63% in assay [10] (setting [14]) and 10.9% in [10] (setting [15]).

`O=C(c1ccco1)N1CCC2(CC1)CN(C(c1ccccc1)c1ccccc1)C2`: the Potency in [1] is > 11.4 µM (inactive); in assay [6], > 46 µM (inactive); in assay [9], 10 µM (active); in assay [12], 1.26 µM (active). Besides, the results for the activity change, negative = inhibition in assay [2], in assay [4] and in assay [10] were -3.72% (inactive), 11% (inactive) and 2.1% (inactive), respectively. Besides, the Potency result in assay [3], in [8] and in [11] was “inactive” in each case. In addition, the activity, negative = inhibition in assay [5] was -4.65% (inactive). Besides, in [7], the call was inactive. The values for the max response in [10] (setting [14]) and in assay [10] (setting [15]) were 5.15% and 9.48%, respectively.

Turning to `O=C(c1ccncc1)N1CCC[C@@]2(CCN(c3ncccn3)C2)C1`, the Potency in assay [1] is > 11.4 µM (inactive); in assay [6], > 46 µM (inactive). Further, the activity change, negative = inhibition in assay [2] is 2.24% (inactive); in assay [4], 20.3% (inactive); in assay [10] it was 3.78% (inactive). Further, the Potency result in [3], in assay [8], in assay [9] and in [11] was “inactive” in each case. Moreover, in assay [5], the activity, negative = inhibition was 1.34% (inactive). In assay [7], the result was inactive. Moreover, the max response amounted to 21.2% in assay [10] (setting [14]) and 24.4% in assay [10] (setting [15]).

Consider `CS(=O)(=O)N1CCC2(CCN(Cc3ccncc3)CC2)CC1`, for which the Potency in assay [1] was > 11.4 µM (inactive); in assay [6], > 46 µM (inactive). Moreover, the activity change, negative = inhibition in assay [2] is -1.98% (inactive); in assay [4], -4.26% (inactive); in assay [10] it was 5.08% (inactive). In addition, the Potency entry in assay [3], in assay [8], in assay [9] and in assay [11] was “inactive” in each case. For the same compound, the activity, negative = inhibition in assay [5] is 10.3% (inactive). Also, the outcome in [7] was inactive. Also, the max response was found to be 9.75% in [10] (setting [14]) and 18.4% in assay [10] (setting [15]).

On to `O=S(=O)(c1ccccc1)N1CCC2(CCCN(c3ncccn3)C2)CC1`, for which the Potency was > 11.4 µM (inactive) in assay [1], 15.8 µM (active) in assay [3], > 46 µM (inactive) in [6] and 0.398 µM (active) in assay [13]. Moreover, the values for the activity change, negative = inhibition in assay [2], in assay [4] and in assay [10] were 0.46% (inactive), 5.51% (inactive) and 7.3% (inactive), respectively. Moreover, the activity, negative = inhibition in assay [5] was -0.568% (inactive). Besides, the result in [7] was inactive. In addition, the Potency entry in [8], in [9] and in [11] was “inactive” in each case. Further, the max response is -5.51% in [10] (setting [14]) and 5.88% in [10] (setting [15]).

As to `Cc1noc(C)c1C(=O)N1CCC[C@@]2(CCN(Cc3ccccc3)C2)C1`, the figures for the Potency in assay [1], in [6] and in [12] were > 11.4 µM (inactive), > 46 µM (inactive) and 7.94 µM (active), respectively. Further, the activity change, negative = inhibition was -8.33% (inactive) in assay [2], 4.21% (inactive) in [4] and 2.65% (inactive) in [10]. Besides, the Potency entry in assay [3], in assay [8], in assay [9] and in [11] was “inactive” each time. In assay [5], the activity, negative = inhibition was 3.42% (inactive). Also, in assay [7], the compound was called inactive. For the same compound, the max response in assay [10] (setting [14]) turned out to be 16.8%; in assay [10] (setting [15]), 22.2%.
